Reference: PubChem BioAssay (NCATS)
“And” between values parts separate entries of the source, which are not always exact repeats. Equal values may be shown once. Results filed as inconclusive are left out. The source made the active and inactive calls. Calls follow the shape of the dose curve; as a rule, active = well fitted curve in the direction sought with a large enough effect; inconclusive = small, poorly fitted or top-dose-only effect, or another doubt; inactive = no such curve, though single readings can be large; an effect the other way counts as inactive or inconclusive.

Legend:
[1] = Quantitative highthroughput screen to assess conditional lethalithy of P12 Ichikawa cells grown in Human Plasma-Like Medium with dialyzed fetal bovine serum (HPLM+ds) (AID 1963879); conditions: ATP luminescence, 48 h; Potency: viability; series mostly up to 45.8 µM; also: nearly all actives have a fitted effect of over 35% in size
Method in brief: (§1)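 Each medium arm—HPLM with 10% dialyzed FBS, or RPMI1640 with 5 mM glucose and 10% untreated or dialyzed FBS—was screened against an 11-point, 3-fold compound titration for 48 h at 37 °C, with CellTiter-Glo luminescence as endpoint.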

[2] = Quantitative highthroughput screen to assess conditional lethalithy of P12 Ichikawa cells grown in RPMI1640 with dialyzed fetal bovine serum (RPMI+ds) (AID 1963880); conditions: ATP luminescence, 48 h; Potency: P12-Ichikawa viability; series mostly up to 45.8 µM; also: nearly all actives have a fitted effect of over 35% in size;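 as to viability: 100% = DMSO wells and 0% = empty wells on each plate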
Method in brief: as §1

[3] = Quantitative highthroughput screen to assess conditional lethalithy of SEM cells grown in Human Plasma-Like Medium with dialyzed fetal bovine serum (HPLM+ds) (AID 1963882); conditions: SEM B-ALL cells in HPLM+ds, CellTiter-Glo viability, 48 h; series mostly up to 45.8 µM; also: nearly all actives have a fitted effect of over 35% in size
Method in brief: as §1

[4] = Quantitative highthroughput screen to assess conditional lethalithy of SEM cells grown in RPMI1640 with unreated serum (RPMI+s) (AID 1963883); conditions: SEM B-ALL cells, CellTiter-Glo viability, 48 h; series mostly up to 45.8 µM; also: nearly all actives have a fitted effect of over 35% in size;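 as to viability: 100% = DMSO wells and 0% = empty wells without cells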
Method in brief: as §1

[5] = Quantitative highthroughput screen to assess conditional lethalithy of SEM cells grown in RPMI1640 with dialyzed fetal bovine serum (RPMI+ds) (AID 1963884); conditions: SEM B-ALL cells, RPMI+dialyzed FBS, CellTiter-Glo viability, 48 h; series mostly up to 45.8 µM; also: nearly all actives have a fitted effect of over 35% in size;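 as to viability: 100% = DMSO control wells and 0% = empty wells without cells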
Method in brief: as §1

[6] = Quantitative highthroughput screen to assess conditional lethalithy of P12 Ichikawa cells grown in RPMI1640 with untreated serum (RPMI+s) (AID 1963881); conditions: ATP luminescence, 48 h; Potency: viability; series mostly up to 45.8 µM; also: nearly all actives have a fitted effect of over 35% in size;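 as to viability: 100% = DMSO wells and 0% = empty wells without cells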
Method in brief: as §1

[7] = Cellular viability qHTS for adrenocortical cancer (ACC) cell line SW-13 (AID 1963989); conditions: SW-13 ACC cells viability, CellTiter-Glo, 48 h; activity (max response): active compounds read low; also: nearly all actives have a fitted effect of over 65% in size;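 as to activity (max response): cells grown in serum-free medium with ITS supplement; % is scaled to controls: 0 for no effect and ±100 for the full control effect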
Method in brief: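 IC50 and maximal-response values come from four-parameter logistic fits of titration data. SW-13 cells in serum-free medium received compounds (up to 46 uM final) for 48 h before CellTiter-Glo luminescence.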

[8] = Cellular viability qHTS for adrenocortical cancer (ACC) cell line NCI-H295R (AID 1963990); conditions: CellTiter-Glo ATP luminescence, 48 h; series mostly up to 46.1 µM; also: nearly all actives have a fitted effect of over 60% in size
Method in brief: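 Adrenocortical carcinoma cells, suspended at 300 000 cells/mL in serum-free DMEM plus ITS, rested overnight before pin transfer of compound. After two days' incubation, ATP-dependent luminescence was recorded and curve-fitted.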
Potency is read from the fitted curve at half-maximal effect.

With CCOC1OC(=O)C[C@H]1NC(=O)[C@@H]1CCCN1C(=O)[C@@H](NC(=O)c1ccc(N)c(Cl)c1)C(C)(C)C (stereo not given in full) the Potency [1] was 1.66 µM (active), the Potency [2] was 3.32 µM (active) and the Potency [3] was “inactive”. The Potency [4] was “inactive” and the Potency [5] was “inactive”.
With CCCNC(=O)[C@H]1O[C@H]1C(=O)N[C@H](C(=O)N1CCC[C@@H]1C(=O)OC)C(C)CC (stereo not given in full) the Potency [2] was 16.6 µM (active), the Potency [6] was 16.6 µM (active) and the Potency [3] was 20.9 µM (active). For the same molecule, the Potency [4] was 14.8 µM (active) and the Potency [5] was 16.6 µM (active).
With CC1=C(C)C(=O)C(C(CCCCCC(=O)O)c2ccccc2)=C(C)C1=O (stereo not given) the Potency [1] was “inactive”, the Potency [6] was 8.33 µM (active) and the activity (max response) [7] was 0.763% (inactive) and -13.4% (inactive). For the same molecule, the Potency [8] was “inactive”.
In the case of O=C(O)C=Cc1ccc(O)c(O)c1, the Potency [1] was 26.4 µM (active), the Potency [4] was 13.2 µM (active) and the Potency [5] was 14.8 µM (active).
For CC=C(C)C(=O)O[C@H]1C(C)=C[C@]23C(=O)[C@@H](C=C(CO)[C@@H](O)[C@]12O)[C@H]1[C@@H](C[C@H]3C)C1(C)C, the Potency [1] was “inactive” and the Potency [6] was 0.0066 µM (active).
For Cc1ccc(N(CC2=NCCN2)c2cccc(O)c2)cc1, the Potency [1] was “inactive”, the Potency [6] was “inactive” and the Potency [4] was “inactive”. The Potency [7] was 23.1 µM (active) and 25.1 µM (active) and the Potency [8] was “inactive”.
For CC(=O)ON=C1C(c2c(O)[nH]c3cc(Br)ccc23)=Nc2ccccc21, the Potency [1] was 20.9 µM (active) and the Potency [3] was 1.18 µM (active).
For Cc1cn2c(-c3cn[nH]c3)cnc2c(Nc2ccc(C(=O)N3CCNCC3)cc2F)n1, the Potency [6] was 18.7 µM (active), the Potency [3] was 13.2 µM (active) and the Potency [4] was 14.8 µM (active). The Potency [5] was 14.8 µM (active).
For Cc1csc(-c2nnc(Nc3ccc(Oc4ncccc4-c4ccnc(N)n4)cc3)c3ccccc23)c1, the Potency [1] was 0.0105 µM (active), the Potency [4] was 0.0166 µM (active) and the activity (max response) [7] was -17.7% (inactive). The Potency [8] was “inactive”.
For O=C1NC(=O)[C@@H](c2cn3c4c(cccc24)CCC3)[C@H]1c1c[nH]c2ccccc12, the Potency [1] was 1.48 µM (active), the Potency [6] was 1.32 µM (active) and the Potency [4] was 0.59 µM (active).
For CC[C@@]1([C@@H]2O[C@@H]([C@H]3O[C@@](O)(CO)[C@H](C)C[C@H]3C)C[C@H]2C)CC[C@H]([C@]2(C)CC[C@]3(C[C@H](O)[C@@H](C)[C@@H]([C@@H](C)[C@@H](OC)[C@H](C)C(=O)O)O3)O2)O1, the Potency [2] was 2.29 µM (active), the Potency [6] was 1.44 µM (active) and the Potency [3] was 0.512 µM (active). The Potency [4] was 0.457 µM (active), the Potency [5] was 1.15 µM (active) and the Potency [8] was 0.715 µM (active).
For CC[C@H](CC[C@@H](C)[C@H]1CC[C@H]2[C@@H]3CC=C4C[C@@H](O)CC[C@]4(C)[C@@H]3CC[C@]12C)C(C)C, the Potency [2] was “inactive”, the Potency [6] was “inactive” and the Potency [4] was “inactive”. For the same molecule, the Potency [5] was “inactive”.
In the case of CCCCCN=C(N)NN=Cc1c[nH]c2ccc(OC)cc12, the Potency [1] was 13.2 µM (active), the Potency [2] was 14.8 µM (active) and the Potency [4] was 11.8 µM (active).
In the case of COc1ccc(Cc2nccc3cc(OC)c(OC)cc23)cc1OC, the Potency [1] was “inactive”, the Potency [6] was “inactive” and the Potency [3] was “inactive”.
In the case of CC(=O)O[C@]1(C(C)=O)CC[C@H]2[C@@H]3C=C(Cl)C4=CC(=O)[C@@H]5C[C@H]5[C@]4(C)[C@@H]3CC[C@@]21C, the Potency [1] was 2.96 µM (active), the Potency [2] was 2.35 µM (active) and the Potency [6] was 2.96 µM (active). The Potency [4] was “inactive” and the Potency [5] was “inactive”.
For CN[C@H]1[C@@H](O[C@@H]2[C@H](O[C@@H]3[C@@H](O)[C@@H](O)[C@@H](N=C(N)N)[C@@H](O)[C@@H]3N=C(N)N)O[C@H](C)[C@@]2(O)C=O)O[C@@H](CO)[C@@H](O)[C@H]1O, the Potency [1] was “inactive”, the Potency [2] was “inactive” and the Potency [6] was “inactive”. For the same molecule, the Potency [4] was “inactive” and the Potency [5] was “inactive”.
For CCC(=C(c1ccc(O)cc1)c1ccc(OCCNC)cc1)c1ccccc1, the Potency [1] was 4.18 µM (active), the Potency [3] was 13.2 µM (active) and the Potency [4] was 7.43 µM (active).
With Cc1c[nH]c(C=C2C(=O)Nc3ccccc32)c1CCC(=O)O the Potency [1] was 2.64 µM (active) and the Potency [3] was 0.833 µM (active).
With CO[C@@H]1[C@@H](O)[C@H](O)[C@@H](n2c3c(Cl)cccc3c3c4c(c5c6cccc(Cl)c6[nH]c5c32)C(=O)NC4=O)O[C@@H]1CO the Potency [1] was 0.296 µM (active), the Potency [2] was 0.264 µM (active) and the Potency [6] was 0.235 µM (active). The Potency [4] was 0.235 µM (active) and the Potency [5] was 0.469 µM (active).
With N#CC(=C(N)Sc1ccc(N)cc1)c1ccccc1C(F)(F)F the Potency [2] was “inactive” and the Potency [6] was 2.96 µM (active).
For CCOC(=O)N1CCN([N+]([O-])=NOc2ccc([N+](=O)[O-])cc2[N+](=O)[O-])CC1, the Potency [6] was 23.5 µM (active) and the Potency [4] was 4.18 µM (active).
In the case of CN(C(Cc1ccc(OS(=O)(=O)c2cccc3cnccc23)cc1)C(=O)N1CCN(c2ccccc2)CC1)S(=O)(=O)c1cccc2cnccc12 (stereo not given), the Potency [2] was 18.7 µM (active), the Potency [6] was 14.8 µM (active) and the activity (max response) [7] was 5.6% (inactive).
